Among the data in PubChem BioAssay are outcome and AC50 values, retold here.

Results filed as inconclusive are left out. Active and inactive are the calls of the source. No cut-off is given here; in the data, nearly all actives have AC50 up to about 26 µM.

A short description of this assay: growth inhibition of DIPG glioma cells, dose response, cell-based, SU-DIPG-XVII, MIPE5.0, CellTiter-Glo, qHTS (AID 1347060).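 For AC50: cells exposed to compound for 48 hours before viability readout.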 The conditions noted are these: SU-DIPG-XVII viability, CellTiter-Glo ATP luminescence. In general terms: ATP-based viability assays read luminescence as a measure of living cells.
For `CCO[C@@H]1OC(=O)C[C@@H]1NC(=O)[C@@H]1CCCN2C(=O)CC[C@H](NC(=O)c3nccc4ccccc34)C(=O)N12`, the outcome was inactive. As for `O=C(Nc1ccc2c(c1)CCN(Cc1ncn[nH]1)C2)c1ccccc1-c1ccc(C(F)(F)F)cc1`, the compound was classed as inactive. As for `CN1CCN(C(=O)[C@H]2[C@@H](C(=O)O)[C@H]3CC[C@@H]2O3)CC1`, the compound was classed as inactive. What is called AC50 is the concentration giving half of the maximal activity seen. Regarding `COC1CCC(N2C(=O)CNc3ncc(-c4ccc(C(C)(C)O)nc4)nc32)CC1` (stereo not given), the AC50 was 9.34 µM (active).

For `CC[C@@H](Oc1cccc(CN(CCCOc2ccc(OC)cc2)c2nc3ccccc3o2)c1)C(=O)O`, the outcome was inactive. Turning to `C=CC(=O)Nc1cccc(C)c1Nc1ncc2cc(-c3c(Cl)c(OC)cc(OC)c3Cl)ccc2n1`, the AC50 is 14.8 µM (active). Turning to `O=C(O)c1cnn(-c2nc3cc(OC(F)(F)F)c(Cl)cc3[nH]2)c1`, the outcome was inactive.

As to `Cc1cc(OCc2nnc(SC3CCCC3)n2-c2cccnc2)ccc1-c1ccc(S(C)(=O)=O)cc1`, the AC50 is 8.33 µM (active). With `O=C(Nc1nccs1)C(c1cc(F)ccc1O)N1Cc2ccccc2C1=O` (stereo not given), the compound was called inactive. For the compound `COCCNCc1ccc(-c2cc3nccc(Oc4ccc(NC(=S)NC(=O)Cc5ccc(F)cc5)cc4F)c3s2)nc1`, the AC50 was 7.42 µM (active). Regarding `CC(C)[C@](O)(c1ccc2cc(OC(F)F)c(OC(F)F)cc2c1)c1cn[nH]n1`, the result was inactive.

Turning to `FC(F)(F)c1ccc(CNc2ccc(Cc3c[nH]c4ncccc34)cn2)cc1`, the AC50 was 16.6 µM (active). Turning to `CCn1c(=O)c(-c2ccc(Cl)cc2Cl)cc2cnc(Nc3ccc(N4CCNCC4)c(F)c3)nc21`, the AC50 is 0.59 µM (active). Consider `CN[C@@H](C)C(=O)N[C@H](C(=O)N1CCC[C@H]1c1nc(C(=O)c2ccc(F)cc2)cs1)C1CCCCC1`, for which the result was inactive. Same read-out and setting: the result for `CC(=O)N1CCN(c2ccc(NC(=O)Cc3cnc(-c4ccnc(F)c4)c(C)c3)nc2)CC1` reads “inactive”.

For the compound `CCC(CC)CC1(C(=O)Nc2ccccc2SC(=O)C(C)C)CCCCC1`, the call was inactive. Still for that read-out and setting: the result for `CCCNC(=O)c1cn2ncnc(Nc3cc(C(=O)NC4CC4)ccc3C)c2c1C` reads “inactive”; that for `COc1ccc(C(=O)N2CCN(C(=O)/C=C/c3ccc(Br)cc3)CC2)cc1`, “inactive”. On to `COC(=O)c1ccc([C@H]2c3[nH]c4ccccc4c3C[C@H](C(=O)OC)N2C(=O)CCl)cc1`, for which the AC50 is 13.2 µM (active). Turning to `N=C(N)c1ccc2nc(-c3cc(CC(=O)N[C@@H](CC(=O)O)C(=O)O)cc(-c4cc(S(N)(=O)=O)ccc4O)c3O)[nH]c2c1`, the compound was classed as inactive. Same read-out and setting: for `CCCCCCCCCCCCCCCCOCCCOP(=O)(O)COC(CO)Cn1ccc(N)nc1=O` (stereo not given) the value was “inactive”; for `CC(C)C[C@@H]1NC(=O)[C@@H](C(C)C)NC(=O)[C@@H]2CCCN2C(=O)[C@@H](CC(=O)O)NC(=O)[C@@H](Cc2c[nH]c3ccccc23)NC1=O`, “inactive”; for `Cc1cc(Nc2cc(N)ncn2)c(=O)n2c1C(=O)NC21CCCCC1`, “inactive”. Still for that read-out and setting: for `O=C(NCC(=O)N1CC[C@H](NC2CCC(O)(c3ccc(-c4ncccn4)cn3)CC2)C1)c1cccc(C(F)(F)F)c1` (stereo not given in full) the value was “inactive”; for `CC(C)(CO)n1cc(C(=O)c2cncc(NC(=O)Cc3ccc(Cl)cn3)c2)c2cnc(N)nc21`, “inactive”.

`O=C(Nc1cccc(Cl)c1)Nc1ncc(CCNc2ncnc3ccsc23)s1`: the AC50 was 0.0166 µM (active). Consider `O=C1OC2(CCC(C(=O)Nc3ccn(-c4ccccc4F)n3)CC2)c2cnccc21` (stereo not given), for which the compound was called inactive. For the compound `Cc1ccc(-c2nn(C(C)(C)CNC(=O)c3ccncc3)c3ncnc(N)c23)cc1`, the AC50 was 10.5 µM (active). Regarding `COc1cc2c(cc1OC)CN(CCc1ccc(-n3nnc(-c4cc(OC)c(OC)cc4NC(=O)c4cc(=O)c5ccccc5o4)n3)cc1)CC2`, the compound was called inactive. As to `Cn1cc(-c2c[nH]c3ncnc(N4CCOCC4)c23)cn1`, the outcome was inactive. Consider `CC(C)(C)Sc1c(CC(C)(C)C(=O)O)n(Cc2ccc(Cl)cc2)c2ccc(OCc3ccc4ccccc4n3)cc12`, for which the AC50 was 20.9 µM (active). For `CN1CCN(C2CCC(n3cc(-c4ccc(Oc5ccccc5)cc4)c4c(N)ncnc43)CC2)CC1` (stereo not given), the AC50 is 1.48 µM (active). On to `CCN(CC)CCCC[C@H](NC(=O)[C@H](CC(C)C)NC(=O)[C@H](C)NC(=O)[C@H](Cc1ccccc1)NC(=O)c1ccc(C(C)(C)C)cc1)C(=O)N[C@@H](CO)C(=O)OC`, for which the outcome was inactive. Turning to `C[C@@H](OC[C@@]1(c2ccccc2)CC[C@]2(CCC(=O)N2)CN1)c1cc(C(F)(F)F)cc(C(F)(F)F)c1`, the AC50 is 20.9 µM (active). As for `N[C@@H](CCC(=O)O)C(=O)N[C@@H](Cc1c[nH]c2ccccc12)C(=O)O`, the call was inactive.

Consider `Cc1cc(C)c(S(=O)(=O)N(CCc2cccc(Br)c2)Cc2ccc(-c3cccc(S(C)(=O)=O)c3)cc2)c(C)c1`, for which the result was inactive. On the same count and under the same terms, for `O=C(Cc1ccccc1)Nc1nnc(CCSCCc2nnc(NC(=O)Cc3ccccc3)s2)s1` the value was “inactive”. Regarding `C=CC(=O)N1CCC[C@H](n2c(=O)n(-c3ccc(Oc4ccccc4)cc3)c3c(N)ncnc32)C1`, the AC50 was 0.59 µM (active). Same read-out and setting: the result for `CNCCCOc1cc(F)c(-c2c(Cl)nc3ncnn3c2N[C@@H](C)C(F)(F)F)c(F)c1` reads 0.0833 µM (active).

Turning to `CCc1ccc2nc(Nc3cc(Cc4ccccc4)nc(NC4CCC(O)CC4)n3)sc2c1` (stereo not given), the AC50 was 26.3 µM (active).
